The source of these data is PubChem BioAssay (Tox21).

Test [1] can be described thus: qHTS assay to identify small molecule antagonists of the estrogen related receptor (ERR) signaling pathway from Tox21 library - cell viability counter screen (AID 1224834). Further: nearly all actives have a fitted effect of over 30% in size. Further: potency means the concentration at half of the fitted maximal effect. The essentials:
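CellTiter-Fluor fluorescence measured; ERR cells; 17.5 h compound incubation at 37 C; 30 min reagent step.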
In general terms: In qHTS, concentration-response curves come from the screen itself.

Test [2] is described as follows: qHTS assay to identify small molecule agonists of the constitutive androstane receptor (CAR) signaling pathway - cell viability counter screen (AID 1224836). Further: nearly all actives have a fitted effect of over 45% in size. Further: potency means the concentration at half of the fitted maximal effect. On viability change, negative = cytotoxic: series mostly up to about 92 µM. The essentials:
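Cell viability multiplexed with the CAR agonist screen: CellTiter-Fluor fluorescence after 23 hr at 37 C. HepG2-CYP2B6-hCAR cells got compounds at 15 concentrations with PK11195 at 0.75 uM final.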

Test [3] can be described thus: qHTS assay to identify small molecule antagonists of the constitutive androstane receptor (CAR) signaling pathway - cell viability counter screen (AID 1224837). Further: series mostly up to about 92 µM; nearly all actives have a fitted effect of over 45% in size. The essentials: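 Using CellTiter-Fluor, viability is scored in HepG2 cells stably carrying hCAR and a 2.2kb CYP2B6 reporter after 23 hr compound exposure across 15 concentrations, with CITCO present at 50 nM.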

For test [4], the target named is Nuclear receptor subfamily 1 group I member 3 (Homo sapiens) (UniProt Q14994). Put plainly: qHTS assay to identify small molecule antagonists of the constitutive androstane receptor (CAR) signaling pathway (AID 1224838).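 Further: HepG2 cells stably expressing hCAR with CYP2B6 luciferase reporter stimulated by CITCO; nearly all actives have a fitted effect of over 40% in size.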 Further: potency means the concentration at half of the fitted maximal effect. The essentials: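 Reporter luminescence was quantified after 24 h exposure of hCAR/CYP2B6-2.2kb double-stable HepG2 cells to compounds at 15 concentrations in the presence of 50 nM CITCO final.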
Nuclear receptor subfamily 1 group I member 3 (Homo sapiens), sequence (Q14994 whole entry, looked up): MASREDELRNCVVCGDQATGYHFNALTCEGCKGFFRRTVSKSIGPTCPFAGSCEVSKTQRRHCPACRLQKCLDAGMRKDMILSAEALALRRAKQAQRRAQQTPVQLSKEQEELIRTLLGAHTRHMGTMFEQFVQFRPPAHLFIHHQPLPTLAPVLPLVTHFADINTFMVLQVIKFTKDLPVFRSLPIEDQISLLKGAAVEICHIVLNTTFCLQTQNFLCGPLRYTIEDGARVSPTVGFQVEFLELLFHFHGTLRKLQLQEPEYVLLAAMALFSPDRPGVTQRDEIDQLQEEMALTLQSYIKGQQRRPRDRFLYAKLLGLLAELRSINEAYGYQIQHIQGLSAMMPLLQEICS

Test [5] shares this target. Put plainly: qHTS assay to identify small molecule agonists of the constitutive androstane receptor (CAR) signaling pathway (AID 1224839). Further: nearly all actives have a fitted effect of over 15% in size. Further: potency means the concentration at half of the fitted maximal effect. Put shortly: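 Luminescent ONE-Glo read-out after 24 hr, 37 C exposure of double-stable HepG2-CYP2B6-hCAR reporter cells to a 15-point compound series, in the presence of 0.75 uM PK11195 (final).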
Test [6] can be described thus: qHTS assay to identify small molecule antagonists of the estrogen related receptor signaling pathway with the pleiotropic PPARgamma coactivator (PGC) from Tox21 10K library - cell viability counter screen (AID 1224840; active means well fitted cell-killing curve with a large enough effect in the repeat runs, not every such curve was filed as active; further: nearly all actives have a fitted effect of over 40% in size). Put shortly:
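Here the PGC/ERR cells serve as a cytotoxicity control: they are exposed to compounds for 17.5 hours at 37 C, and live-cell signal is quantified using CellTiter-Fluor fluorescence.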

Test [7] in a line: qHTS assay to identify small molecule antagonists of the estrogen related receptor signaling pathway with the pleiotropic PPARgamma coactivator (PGC) from Tox21 10K library (AID 1224841; call rule not given here; further: series mostly up to about 92 µM; actives are mostly falling curves and most rising ones were filed inactive; nearly all actives have a fitted effect of over 50% in size). Put shortly: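 Each well held 2,000 PGC/ERR cells, pre-incubated six hours (37 C, 5% CO2). Test substances in DMSO were added by pin tool and left for 18 h at 37 C before luciferase detection by One-Glo.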

Test [8] in a line: qHTS assay to identify small molecule agonists of the estrogen related receptor signaling pathway with the pleiotropic PPARgamma coactivator (PGC) from Tox21 10K library (AID 1224842). Further: nearly all actives have a fitted effect of over 15% in size. Put shortly: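 PGC/ERR reporter cell line, 2,000 cells per well, incubated 6 h at 37 C before 23 nL compound in DMSO was added. After 18 h at 37 C, One-Glo luminescence read following 30 min at room temperature.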

Test [9] deals with Luciferin 4-monooxygenase (Photinus pyralis) (UniProt P08659). The test is described as follows: qHTS assay to identify small molecule inhibitors of firefly luciferase (AID 1224835). Further: nearly all actives have a fitted effect of over 25% in size. Further: potency means the concentration at half of the fitted maximal effect. Put shortly: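 Biochemical qHTS: compounds run as interplate titrations against purified firefly enzyme, with D-luciferin and ATP each at its KM concentration. Light output recorded by CCD imaging.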
Luciferin 4-monooxygenase (Photinus pyralis), sequence (P08659 whole entry, looked up): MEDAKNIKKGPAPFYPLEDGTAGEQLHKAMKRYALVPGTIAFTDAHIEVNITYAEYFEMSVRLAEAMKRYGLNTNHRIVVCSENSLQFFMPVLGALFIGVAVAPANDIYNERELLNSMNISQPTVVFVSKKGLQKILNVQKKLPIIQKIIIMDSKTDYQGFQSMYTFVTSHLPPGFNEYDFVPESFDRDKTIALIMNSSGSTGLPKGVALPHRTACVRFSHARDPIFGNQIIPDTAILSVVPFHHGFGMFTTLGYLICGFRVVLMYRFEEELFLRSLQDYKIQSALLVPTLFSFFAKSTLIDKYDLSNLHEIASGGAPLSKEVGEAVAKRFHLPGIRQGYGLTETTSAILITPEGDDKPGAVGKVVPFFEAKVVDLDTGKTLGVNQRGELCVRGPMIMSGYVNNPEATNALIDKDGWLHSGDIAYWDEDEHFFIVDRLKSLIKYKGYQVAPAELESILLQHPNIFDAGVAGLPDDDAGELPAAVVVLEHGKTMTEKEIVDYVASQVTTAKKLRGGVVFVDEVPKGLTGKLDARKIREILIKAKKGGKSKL

Each structure is given as a SMILES string. Inconclusive results are not listed. Unmarked numbers belong to inactive results. The source made the active and inactive calls. Unless noted, the call rests on the fitted dose curve; in most records, active means well fitted curve in the direction sought with a large enough effect in the repeat runs; inconclusive means weak or mixed curves; inactive means no such curve, though single readings can be large; an effect the other way counts as inactive or inconclusive.
On the % scale 0 is the no-effect control and ±100 the full control effect.

Regarding `CC(=O)Oc1cccc(O)c1`, the Potency result in test [1], in test [2], in [3], in test [4], in [5] and in test [6] was “inactive” each time. Besides, the Potency result in test [7] and in test [8] was “inactive” each time.

In the case of `CCN(CC)CCNC(=O)c1cc(Cl)c(N)cc1OC`, the Potency result in [1], in [2], in test [3], in [4], in [5] and in test [6] was “inactive” each time.

`CC(C)COC(=O)COc1cc(Cl)c(Cl)cc1Cl`: the Potency result in [1], in test [2], in [3], in test [4], in test [5] and in test [6] was “inactive” throughout. For the same compound, the Potency result in [7] and in test [8] was “inactive” throughout.

`CC(C)(C)CCCCCCOC(=O)c1ccccc1C(=O)OCCCCCCC(C)(C)C`: the Potency entry in test [1], in [2], in test [3], in [4], in test [5] and in [6] was “inactive” in each case. The Potency result in test [8] is “inactive”.

For the compound `CCCCCCCCCCCSCC(=O)O`, the Potency result in test [1], in test [2], in test [3], in [4], in test [5] and in test [6] was “inactive” each time. Besides, the Potency entry in test [7] and in test [8] was “inactive” in each case.

For the compound `CCCCCCCCCCCCCCCCCC(=O)OCC(CC)CCCC` (configuration not stated), the Potency result in test [1], in [2], in [3], in [4], in [5] and in test [6] was “inactive” in each case.

Turning to `O=[N+]([O-])c1ccc2ncccc2c1`, the Potency result in test [1], in test [2], in [3], in test [4], in test [5] and in test [6] was “inactive” in each case. Further, the Potency entry in test [8] is “inactive”.

Take `CCSC(=O)N(CC)CC`: the Potency entry in test [1], in test [2], in [3], in [4], in test [5] and in test [6] was “inactive” each time.

With `C=CC(=O)O`, the Potency entry in test [1], in test [2], in [3], in test [4] and in test [6] was “inactive” in each case.

As to `O=C(O)/C=C/c1ccc(O)c(O)c1`, the Potency entry in [1], in test [2], in [3], in test [4], in [5] and in [6] was “inactive” throughout.

With `CCN(CC)c1cccc(O)c1`, the Potency result in [1], in [2], in test [3], in [4], in test [6] and in test [7] was “inactive” in each case. Also, in test [8], the Potency result was “inactive”. Besides, the Potency in test [5] was 55.6 µM (active).

As for `Cc1cccc(C)c1NC(=O)c1cc(S(N)(=O)=O)c(Cl)cc1O`, the Potency result in [1], in test [2], in test [3], in test [4], in test [5] and in test [6] was “inactive” in each case.

On to `CCC(Cl)CC(Cl)C(Cl)C(Cl)C(Cl)C(C)Cl` (configuration not stated), for which the viability change, negative = cytotoxic in test [1] is -2.15% [at 19 µM]; in test [2], -5.9% [at 19 µM]; in test [6], -3.01% [at 19 µM]. The activity change, negative = cytotoxicity in test [3] is -3.5% [at 19 µM]. For the same compound, in [4], the activity, negative = inhibition was 94.1% [at 19 µM]. Further, the Potency in test [5] was 2.65 µM (active).

In the case of `C/C(C=O)=C\c1ccccc1`, the Potency entry in test [1], in test [2], in [3], in [4], in [5] and in test [6] was “inactive” throughout.

Turning to `CCN(CC)CCOc1ccccc1C(=O)CCc1ccccc1`, the Potency result in test [9], in [2], in [4], in test [6], in test [7] and in test [8] was “inactive” each time.

For the compound `Cc1ccc2c(c1[N+](=O)[O-])C(=O)c1ccccc1C2=O`, the Potency result in [9], in test [5], in test [6] and in [7] was “inactive” in each case. For the same compound, the values for the Potency in [2] and in [4] were 6.73 µM (active) and 0.673 µM (active), respectively.

For `COC(C)(C)OC`, the Potency entry in test [1], in test [2], in test [3], in [6], in [7] and in test [8] was “inactive” in each case.

Consider `COC(=O)Nc1nc2ccc(C(=O)C3CC3)cc2[nH]1`, for which the Potency in test [9] is 19.5 µM (active). Moreover, the Potency result in [2], in test [3] and in test [6] was “inactive” each time.

Turning to `CC/C=C\C/C=C\C/C=C\CCCCCCCC(=O)OCC`, the Potency result in test [2], in test [3] and in test [8] was “inactive” in each case.

For the compound `O=C(NC(Cc1cc(=O)[nH]c2ccccc12)C(=O)O)c1ccc(Cl)cc1` (configuration not stated), the Potency result in [9], in [2], in test [3], in [4] and in test [6] was “inactive” throughout.

For the compound `CCOC(=O)c1c(N)sc2c1CCN(Cc1ccccc1)C2`, the Potency result in [1], in [2], in test [3], in test [4] and in test [6] was “inactive” in each case.

For the compound `N[C@@H](Cc1cc(I)c(O)c(I)c1)C(=O)O`, the Potency entry in test [1], in [2], in test [3], in [4], in test [6] and in [7] was “inactive” throughout. In addition, in test [8], the Potency entry is “inactive”.

With `O=C(c1ccccc1)c1ccc(O)cc1`, in test [1], the Potency is 69.4 µM (active). Moreover, the Potency entry in [2], in test [3], in test [4], in test [6], in test [7] and in test [8] was “inactive” in each case.

In the case of `COc1ccc(-c2cc(=S)ss2)cc1`, in test [9], the Potency is 15.5 µM (active). The Potency entry in test [2], in [3], in test [4] and in test [6] was “inactive” throughout.
